Test results: PMC7862700, “An all-to-all approach to the identification of sequence-specific readers for epigenetic DNA modifications on cytosine”

What was measured:
Assay in all cases: DAPPL (digital affinity profiling via proximity ligation, sequencing); 10 mM Tris-HCl pH 7.5, 50 mM NaCl, 1 mM DTT, 4% glycerol, room temperature, 30 min; GST-TFs on glutathione beads, 16-mer random dsDNA library, 0.1% formaldehyde crosslink after washing; high values mean tight binding
FEV = target: T1, FEV (Homo sapiens, UniProt Q99581 1-238); conditions: protein: recombinant; tags: N-terminal GST; dsDNA, one strand shown
T1 sequence: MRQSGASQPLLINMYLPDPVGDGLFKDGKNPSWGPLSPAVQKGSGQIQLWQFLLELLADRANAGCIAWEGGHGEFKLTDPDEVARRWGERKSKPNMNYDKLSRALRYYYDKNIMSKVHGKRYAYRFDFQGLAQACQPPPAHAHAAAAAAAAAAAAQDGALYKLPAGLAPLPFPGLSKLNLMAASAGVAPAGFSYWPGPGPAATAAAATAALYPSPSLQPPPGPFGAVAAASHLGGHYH
In short: (§1)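 After expression in yeast as GST fusions, human transcription factors were bound to glutathione beads, DNA-barcoded and mixed with a tag-only sample. The pools were incubated with 200 nmole of a 16-mer random double-stranded DNA library in Tris/NaCl/DTT/glycerol buffer (30 min, room temperature), washed and crosslinked with 0.1% formaldehyde. Proximity ligation with BsaI/T4 ligase ran for 1 h at 37 °C, before PCR amplification and sequencing on an Illumina NextSeq500. Binding signal is a hexamer's read frequency for a factor divided by its frequency for the tag-only sample.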

ETV5 = ETV5 (Homo sapiens, UniProt P41161 1-510); conditions: protein: recombinant; tags: N-terminal GST; dsDNA, one strand shown
Sequence of ETV5 (P41161 whole entry): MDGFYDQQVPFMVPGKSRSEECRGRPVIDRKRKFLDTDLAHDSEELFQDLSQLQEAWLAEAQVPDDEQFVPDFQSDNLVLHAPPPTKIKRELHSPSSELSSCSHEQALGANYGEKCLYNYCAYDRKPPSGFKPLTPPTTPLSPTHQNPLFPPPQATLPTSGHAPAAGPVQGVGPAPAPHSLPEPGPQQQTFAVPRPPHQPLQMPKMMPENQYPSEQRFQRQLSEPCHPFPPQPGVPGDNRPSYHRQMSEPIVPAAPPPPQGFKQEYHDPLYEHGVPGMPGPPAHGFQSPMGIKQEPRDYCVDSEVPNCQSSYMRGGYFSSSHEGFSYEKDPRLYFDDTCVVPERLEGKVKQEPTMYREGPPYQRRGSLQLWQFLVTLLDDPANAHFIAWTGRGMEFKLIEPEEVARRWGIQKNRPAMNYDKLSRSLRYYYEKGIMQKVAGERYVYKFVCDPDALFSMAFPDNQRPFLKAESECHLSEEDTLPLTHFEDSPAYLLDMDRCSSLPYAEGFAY
In short: as §1

HSF1 = HSF1 (Homo sapiens, UniProt Q00613 1-529); conditions: protein: recombinant; tags: N-terminal GST; chain copies: 3; dsDNA, one strand shown
Sequence of HSF1 (Q00613 whole entry): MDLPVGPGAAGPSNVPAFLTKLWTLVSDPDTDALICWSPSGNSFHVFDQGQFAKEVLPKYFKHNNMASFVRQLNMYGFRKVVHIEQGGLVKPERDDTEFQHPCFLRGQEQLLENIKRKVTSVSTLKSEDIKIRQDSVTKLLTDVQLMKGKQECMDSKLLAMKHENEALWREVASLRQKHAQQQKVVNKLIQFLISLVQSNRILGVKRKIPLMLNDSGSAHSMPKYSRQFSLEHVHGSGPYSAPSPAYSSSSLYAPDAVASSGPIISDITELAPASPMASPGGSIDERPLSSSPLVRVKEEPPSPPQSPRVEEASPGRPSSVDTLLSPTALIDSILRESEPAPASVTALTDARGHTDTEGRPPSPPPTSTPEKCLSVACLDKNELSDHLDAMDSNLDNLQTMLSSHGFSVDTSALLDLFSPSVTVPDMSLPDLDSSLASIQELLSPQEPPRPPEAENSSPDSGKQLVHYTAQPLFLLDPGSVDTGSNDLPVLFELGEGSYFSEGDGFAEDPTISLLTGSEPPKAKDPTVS
In short: as §1

SPIC = target: T2, SPIC (Homo sapiens, UniProt Q8N5J4 1-248); conditions: protein: recombinant; tags: N-terminal GST; dsDNA, one strand shown
T2 sequence: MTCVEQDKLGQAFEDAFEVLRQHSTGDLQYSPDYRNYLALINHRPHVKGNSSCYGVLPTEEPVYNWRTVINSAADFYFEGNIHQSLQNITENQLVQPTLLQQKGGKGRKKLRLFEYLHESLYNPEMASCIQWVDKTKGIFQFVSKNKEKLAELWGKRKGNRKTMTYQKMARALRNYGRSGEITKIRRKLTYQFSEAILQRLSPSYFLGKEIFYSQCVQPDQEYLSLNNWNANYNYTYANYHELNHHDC
In short: as §1

ELF4 = ELF4 (Homo sapiens, UniProt Q99607 1-663); conditions: protein: recombinant; tags: N-terminal GST; dsDNA, one strand shown
Sequence of ELF4 (Q99607 whole entry): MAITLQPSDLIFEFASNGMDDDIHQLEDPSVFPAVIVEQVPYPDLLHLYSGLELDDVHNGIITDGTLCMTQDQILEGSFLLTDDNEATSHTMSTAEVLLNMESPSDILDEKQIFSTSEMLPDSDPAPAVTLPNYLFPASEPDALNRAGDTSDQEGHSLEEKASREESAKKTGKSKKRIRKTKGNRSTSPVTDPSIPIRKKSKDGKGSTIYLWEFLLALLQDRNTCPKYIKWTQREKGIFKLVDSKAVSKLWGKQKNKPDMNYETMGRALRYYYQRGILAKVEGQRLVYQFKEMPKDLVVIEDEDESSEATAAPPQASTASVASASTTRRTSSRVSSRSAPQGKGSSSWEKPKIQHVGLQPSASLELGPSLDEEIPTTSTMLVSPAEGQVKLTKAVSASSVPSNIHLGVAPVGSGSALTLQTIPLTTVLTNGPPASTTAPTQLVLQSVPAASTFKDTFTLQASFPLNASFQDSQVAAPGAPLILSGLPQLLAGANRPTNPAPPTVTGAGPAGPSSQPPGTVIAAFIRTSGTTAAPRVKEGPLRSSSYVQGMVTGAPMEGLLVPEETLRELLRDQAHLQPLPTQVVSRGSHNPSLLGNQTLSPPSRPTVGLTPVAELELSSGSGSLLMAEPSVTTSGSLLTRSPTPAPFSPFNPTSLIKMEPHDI
In short: as §1

ELK4 = target: T3, ELK4 (Homo sapiens, UniProt P28324-2 1-405); conditions: protein: recombinant; tags: N-terminal GST; dsDNA, one strand shown
T3 sequence: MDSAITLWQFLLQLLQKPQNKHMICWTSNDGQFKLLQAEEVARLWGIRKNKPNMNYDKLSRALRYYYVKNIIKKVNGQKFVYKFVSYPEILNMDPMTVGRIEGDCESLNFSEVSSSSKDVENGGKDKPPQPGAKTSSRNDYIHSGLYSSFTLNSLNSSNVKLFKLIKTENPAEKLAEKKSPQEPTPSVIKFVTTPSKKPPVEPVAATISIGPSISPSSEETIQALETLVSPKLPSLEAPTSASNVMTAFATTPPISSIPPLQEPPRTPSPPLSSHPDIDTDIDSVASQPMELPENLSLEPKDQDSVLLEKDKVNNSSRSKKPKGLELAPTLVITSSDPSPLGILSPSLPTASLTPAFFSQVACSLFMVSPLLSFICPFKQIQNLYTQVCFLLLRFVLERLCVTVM
In short: as §1

ETV2 = target: T4, ETV2 (Homo sapiens, UniProt O00321 1-342); conditions: protein: recombinant; tags: N-terminal GST; dsDNA, one strand shown
T4 sequence: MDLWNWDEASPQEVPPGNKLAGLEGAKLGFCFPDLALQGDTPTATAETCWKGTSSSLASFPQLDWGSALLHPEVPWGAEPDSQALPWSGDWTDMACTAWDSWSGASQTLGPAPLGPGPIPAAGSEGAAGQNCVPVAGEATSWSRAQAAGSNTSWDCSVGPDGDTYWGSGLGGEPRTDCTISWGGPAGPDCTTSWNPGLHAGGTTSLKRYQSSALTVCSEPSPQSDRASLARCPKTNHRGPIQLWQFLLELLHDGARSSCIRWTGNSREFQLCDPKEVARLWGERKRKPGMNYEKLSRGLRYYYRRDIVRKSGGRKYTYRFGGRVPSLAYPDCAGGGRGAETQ
In short: as §1

ELF3 = target: T5, ELF3 (Homo sapiens, UniProt P78545 1-371); conditions: protein: recombinant; tags: N-terminal GST; dsDNA, one strand shown
T5 sequence: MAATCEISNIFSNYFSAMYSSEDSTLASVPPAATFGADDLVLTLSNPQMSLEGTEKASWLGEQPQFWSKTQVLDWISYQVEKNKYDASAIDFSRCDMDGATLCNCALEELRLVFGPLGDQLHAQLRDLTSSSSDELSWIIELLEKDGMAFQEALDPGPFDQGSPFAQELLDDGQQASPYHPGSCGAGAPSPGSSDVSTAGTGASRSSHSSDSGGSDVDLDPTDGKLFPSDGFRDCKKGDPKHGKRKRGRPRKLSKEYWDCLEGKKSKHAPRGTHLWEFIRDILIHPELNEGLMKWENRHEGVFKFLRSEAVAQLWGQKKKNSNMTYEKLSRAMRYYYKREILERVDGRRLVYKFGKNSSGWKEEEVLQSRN
In short: as §1

CRX = CRX (Homo sapiens, UniProt O43186 1-299); conditions: protein: recombinant; tags: N-terminal GST; dsDNA, one strand shown
Sequence of CRX (O43186 whole entry): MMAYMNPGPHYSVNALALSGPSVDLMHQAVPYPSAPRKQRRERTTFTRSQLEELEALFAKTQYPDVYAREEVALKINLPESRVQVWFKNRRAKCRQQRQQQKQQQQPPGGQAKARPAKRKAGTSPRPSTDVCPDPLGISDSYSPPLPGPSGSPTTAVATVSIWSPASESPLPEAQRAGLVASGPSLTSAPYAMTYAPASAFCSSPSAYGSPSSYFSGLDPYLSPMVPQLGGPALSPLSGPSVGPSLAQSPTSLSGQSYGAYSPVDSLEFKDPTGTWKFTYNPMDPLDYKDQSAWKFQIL
In short: as §1

ETV1 = ETV1 (Homo sapiens, UniProt P50549 1-477); conditions: protein: recombinant; tags: N-terminal GST; dsDNA, one strand shown
Sequence of ETV1 (P50549 whole entry): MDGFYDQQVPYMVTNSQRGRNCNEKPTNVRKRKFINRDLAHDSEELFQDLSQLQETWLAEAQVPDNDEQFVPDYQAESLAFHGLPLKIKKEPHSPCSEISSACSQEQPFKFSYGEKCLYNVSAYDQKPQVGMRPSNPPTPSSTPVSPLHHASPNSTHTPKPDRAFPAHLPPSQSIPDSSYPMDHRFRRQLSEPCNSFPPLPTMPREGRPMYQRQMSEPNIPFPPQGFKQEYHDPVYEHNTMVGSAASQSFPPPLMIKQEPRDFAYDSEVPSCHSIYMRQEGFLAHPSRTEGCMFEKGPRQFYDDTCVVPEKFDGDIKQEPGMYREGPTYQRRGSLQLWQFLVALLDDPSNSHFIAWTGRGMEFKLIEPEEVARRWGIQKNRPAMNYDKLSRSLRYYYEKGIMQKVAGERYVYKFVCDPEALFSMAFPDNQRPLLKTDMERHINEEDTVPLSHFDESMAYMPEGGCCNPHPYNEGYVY
In short: as §1

ERF = target: T6, ERF (Homo sapiens, UniProt P50548 1-548); conditions: protein: recombinant; tags: N-terminal GST; dsDNA, one strand shown
T6 sequence: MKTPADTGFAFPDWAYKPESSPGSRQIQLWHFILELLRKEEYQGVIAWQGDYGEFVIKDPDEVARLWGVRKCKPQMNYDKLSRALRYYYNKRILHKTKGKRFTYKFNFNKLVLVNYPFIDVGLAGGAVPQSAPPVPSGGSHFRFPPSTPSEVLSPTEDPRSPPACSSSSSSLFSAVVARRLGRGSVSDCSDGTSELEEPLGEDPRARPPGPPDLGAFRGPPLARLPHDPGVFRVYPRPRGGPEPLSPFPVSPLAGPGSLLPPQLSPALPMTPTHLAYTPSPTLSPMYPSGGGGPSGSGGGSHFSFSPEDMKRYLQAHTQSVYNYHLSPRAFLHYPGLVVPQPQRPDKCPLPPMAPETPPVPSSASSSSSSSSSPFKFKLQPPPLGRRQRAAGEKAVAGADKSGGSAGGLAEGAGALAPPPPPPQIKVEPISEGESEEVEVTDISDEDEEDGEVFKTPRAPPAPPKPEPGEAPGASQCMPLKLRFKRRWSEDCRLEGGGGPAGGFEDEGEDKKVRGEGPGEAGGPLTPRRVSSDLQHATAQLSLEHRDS
In short: as §1

ETV3L = target: T7, ETV3L (Homo sapiens, UniProt Q6ZN32 1-361); conditions: protein: recombinant; tags: N-terminal GST; dsDNA, one strand shown
T7 sequence: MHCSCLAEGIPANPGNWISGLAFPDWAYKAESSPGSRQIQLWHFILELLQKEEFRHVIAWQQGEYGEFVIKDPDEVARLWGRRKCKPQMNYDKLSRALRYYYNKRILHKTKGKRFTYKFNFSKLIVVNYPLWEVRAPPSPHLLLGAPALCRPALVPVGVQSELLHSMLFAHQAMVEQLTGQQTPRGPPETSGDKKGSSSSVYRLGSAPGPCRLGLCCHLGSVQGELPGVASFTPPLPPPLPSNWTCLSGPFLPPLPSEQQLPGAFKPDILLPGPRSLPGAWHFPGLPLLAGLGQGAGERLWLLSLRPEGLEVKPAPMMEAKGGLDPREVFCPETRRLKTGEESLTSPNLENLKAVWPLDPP
In short: as §1

ETS2 = target: T8, ETS2 (Homo sapiens, UniProt P15036 1-469); conditions: protein: recombinant; tags: N-terminal GST; dsDNA, one strand shown
T8 sequence: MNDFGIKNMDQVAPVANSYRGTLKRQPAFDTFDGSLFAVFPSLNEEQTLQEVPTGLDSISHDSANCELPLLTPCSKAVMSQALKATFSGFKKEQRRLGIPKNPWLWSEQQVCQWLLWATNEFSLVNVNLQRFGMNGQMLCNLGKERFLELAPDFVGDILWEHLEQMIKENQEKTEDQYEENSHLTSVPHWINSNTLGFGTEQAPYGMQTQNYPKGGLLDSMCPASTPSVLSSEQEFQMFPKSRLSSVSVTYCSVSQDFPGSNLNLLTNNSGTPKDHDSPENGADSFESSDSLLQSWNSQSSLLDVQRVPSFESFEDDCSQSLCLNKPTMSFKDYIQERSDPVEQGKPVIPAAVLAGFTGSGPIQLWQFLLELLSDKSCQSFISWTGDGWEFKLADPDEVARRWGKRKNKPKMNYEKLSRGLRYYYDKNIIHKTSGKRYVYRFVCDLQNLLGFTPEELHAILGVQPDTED
In short: as §1

SPDEF = target: T9, SPDEF (Homo sapiens, UniProt O95238 1-335); conditions: protein: recombinant; tags: N-terminal GST; dsDNA, one strand shown
T9 sequence: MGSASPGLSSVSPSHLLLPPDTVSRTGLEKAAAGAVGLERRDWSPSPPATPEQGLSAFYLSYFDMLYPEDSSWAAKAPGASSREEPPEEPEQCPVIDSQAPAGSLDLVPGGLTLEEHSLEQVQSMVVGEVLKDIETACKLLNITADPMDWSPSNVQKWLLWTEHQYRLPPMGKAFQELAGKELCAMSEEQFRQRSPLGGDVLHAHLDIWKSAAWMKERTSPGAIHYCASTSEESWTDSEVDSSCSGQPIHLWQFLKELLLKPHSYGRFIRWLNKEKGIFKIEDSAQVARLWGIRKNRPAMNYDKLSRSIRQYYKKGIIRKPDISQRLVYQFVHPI
In short: as §1

ETV7 = target: T10, ETV7 (Homo sapiens, UniProt Q9Y603 1-341); conditions: protein: recombinant; tags: N-terminal GST; dsDNA, one strand shown
T10 sequence: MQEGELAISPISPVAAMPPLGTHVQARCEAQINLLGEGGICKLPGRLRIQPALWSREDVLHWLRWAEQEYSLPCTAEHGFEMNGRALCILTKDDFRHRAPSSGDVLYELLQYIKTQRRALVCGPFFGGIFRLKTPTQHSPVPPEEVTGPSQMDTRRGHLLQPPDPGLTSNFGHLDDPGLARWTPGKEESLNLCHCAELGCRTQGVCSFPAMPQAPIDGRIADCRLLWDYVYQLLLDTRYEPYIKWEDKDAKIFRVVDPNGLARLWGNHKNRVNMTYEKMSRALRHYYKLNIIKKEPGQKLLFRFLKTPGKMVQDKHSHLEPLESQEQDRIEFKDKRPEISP
In short: as §1

ELF5 = target: T11, ELF5 (Homo sapiens, UniProt Q9UKW6-2 1-255); conditions: protein: recombinant; tags: N-terminal GST; dsDNA, one strand shown
T11 sequence: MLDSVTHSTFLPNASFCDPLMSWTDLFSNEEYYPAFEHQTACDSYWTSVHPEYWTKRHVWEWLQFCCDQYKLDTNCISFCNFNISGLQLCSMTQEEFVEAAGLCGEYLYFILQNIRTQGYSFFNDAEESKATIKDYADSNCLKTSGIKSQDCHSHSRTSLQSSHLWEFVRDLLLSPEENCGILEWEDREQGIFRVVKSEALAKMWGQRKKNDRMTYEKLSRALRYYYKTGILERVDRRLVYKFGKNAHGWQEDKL
In short: as §1

ETV3 = target: T12, ETV3 (Homo sapiens, UniProt P41162-2 1-143); conditions: protein: recombinant; tags: N-terminal GST; dsDNA, one strand shown
T12 sequence: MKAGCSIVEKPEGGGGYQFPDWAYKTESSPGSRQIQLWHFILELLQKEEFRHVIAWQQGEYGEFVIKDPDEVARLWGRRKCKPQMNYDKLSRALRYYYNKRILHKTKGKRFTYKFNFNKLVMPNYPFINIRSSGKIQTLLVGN
In short: as §1

ETV6 = ETV6 (Homo sapiens, UniProt P41212 1-452); conditions: protein: recombinant; tags: N-terminal GST; dsDNA, one strand shown
Sequence of ETV6 (P41212 whole entry): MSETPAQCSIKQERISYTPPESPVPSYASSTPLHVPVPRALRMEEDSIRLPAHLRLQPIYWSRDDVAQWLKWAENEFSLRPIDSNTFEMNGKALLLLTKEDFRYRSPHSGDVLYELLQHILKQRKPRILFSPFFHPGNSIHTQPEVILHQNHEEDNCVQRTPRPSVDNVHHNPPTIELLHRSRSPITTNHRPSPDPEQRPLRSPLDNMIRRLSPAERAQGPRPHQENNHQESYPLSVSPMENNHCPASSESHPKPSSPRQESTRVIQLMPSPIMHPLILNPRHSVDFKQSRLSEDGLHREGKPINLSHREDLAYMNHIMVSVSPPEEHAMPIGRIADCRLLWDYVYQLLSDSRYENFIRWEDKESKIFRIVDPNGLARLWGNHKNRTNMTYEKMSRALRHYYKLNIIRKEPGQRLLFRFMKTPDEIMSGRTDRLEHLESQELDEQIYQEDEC
In short: as §1

CTGCTG
binding signal (FEV): 1.25 fold enrichment (6-mer frequency, TF over GST control)
binding signal (ETV5): 1.25 fold enrichment (6-mer frequency, TF over GST control)
binding signal (HSF1): 1.09 fold enrichment (6-mer frequency, TF over GST control)
binding signal (SPIC): 1.47 fold enrichment (6-mer frequency, TF over GST control)
binding signal (ELF4): 1.25 fold enrichment (6-mer frequency, TF over GST control)
binding signal (ELK4): 1.27 fold enrichment (6-mer frequency, TF over GST control)
binding signal (ETV2): 1.05 fold enrichment (6-mer frequency, TF over GST control)
binding signal (ELF3): 1.13 fold enrichment (6-mer frequency, TF over GST control)
binding signal (CRX): 1.01 fold enrichment (6-mer frequency, TF over GST control)
binding signal (ETV1): 1.17 fold enrichment (6-mer frequency, TF over GST control)
binding signal (ERF): 1.08 fold enrichment (6-mer frequency, TF over GST control)
binding signal (ETV3L): 1.3 fold enrichment (6-mer frequency, TF over GST control)
binding signal (ETS2): 1.36 fold enrichment (6-mer frequency, TF over GST control)
binding signal (SPDEF): 1.26 fold enrichment (6-mer frequency, TF over GST control)
binding signal (ETV7): 1.13 fold enrichment (6-mer frequency, TF over GST control)
binding signal (ELF5): 1.27 fold enrichment (6-mer frequency, TF over GST control)
binding signal (ETV3): 1.27 fold enrichment (6-mer frequency, TF over GST control)
binding signal (ETV6): 1.22 fold enrichment (6-mer frequency, TF over GST control)
